aSyn 5UTR act: Activators working through SNCA 5'UTR binding (MLPCN). hit rate 7.1% among 300,000. AID 1814. alpha-synuclein 5'UTR reporter, activators screen. activity score, % (tested at 7.5 µM), hits read low; in the data active means activity score below about -60%
* = called active by the depositor. Only a sample is shown.

SMILES	aSyn 5UTR act
Nc1cc2nc[nH]c2cc1N	-100*
COc1ccc(-n2ncc3c(NCc4ccccn4)ncnc32)cc1	-128*
C=CCOc1c(CNc2cccc(C(=O)O)c2)cccc1OC	-78*
OCCCN=c1cc(-c2ccccc2)oc2ccc(Cl)cc12	-440*
Cc1cc(C)n2nc(Nc3ccccc3)cc2n1	-165*
Cc1ccc(C2NNC(=O)C2NC(=O)c2ccccc2)cc1 (stereo not drawn)	-111*
Cc1cc(C)nc(NC(=S)Nc2ccccc2)n1	-84*
Clc1ccc(SCc2cc(-c3ccccc3)on2)cc1	-75*
Clc1ccc(-c2cc(CSc3ccccc3)on2)cc1	-181*
COC(=O)Cc1csc(Nc2ccc(Cl)cc2)n1	-68*
O=C(N=Nc1c(O)n(C2OC(=O)c3ccccc32)c2ccccc12)c1ccco1 (stereo not drawn)	-110*
C/C(=N\Nc1nc(C(C)(C)C)cs1)c1ccc(O)cc1	-107*
N/C(Cc1ccc(Cl)cc1Cl)=N\OC(=O)c1ccccc1F	-72*
Cn1cc(/C=N\NC(=O)c2cccs2)c2ccccc21	-280*
O=C(Nc1nc2ccsc2c(=O)s1)C1CCC1	-96*
Nc1nonc1-n1nnc(C(=O)N/N=C/c2ccc(OCc3ccccc3F)cc2)c1CN1CCCCC1	-111*
Cn1cnc2cc(NC(=O)c3ccc(Cl)cc3)ccc21	-139*
Nc1c2ccccc2nc2ccccc12	89
CC(=O)N1CCN(c2nc3ccc(Br)cc3s2)CC1	-158*
O=C(Nc1ccc(Cl)cc1)N1CCc2ccccc2C1	-209*
O=C(CSc1nnc(-c2ccc(F)cc2)o1)N1CCCC1	-114*
Cc1ccc(NC(=O)c2ccc(OC(=O)C(C)Oc3ccc(Cl)cc3C)cc2)cc1 (stereo not drawn)	-128*
O=C(CSc1nc2ccsc2c(=O)n1NC(=O)c1ccccc1)Nc1nccs1	-82*
COc1cc2ccccc2cc1C(=O)Nc1ccc(Br)cn1	-175*
CCc1ccc2nc(NC(=O)CSCc3c(C)noc3C)sc2c1	-73*
SMILES	aSyn 5UTR act
O=C(Nc1nc2ccccc2[nH]1)C12CC3CC(CC(C3)C1)C2	-181*
O=C(O)CC1=C(Nc2ccccc2)C(=O)N(c2ccccc2)C1c1ccc(F)cc1 (stereo not drawn)	-83*
Cc1nc2sc(-c3ccccc3)cc2c(=O)n1-n1cccc1	-189*
O=C(Nc1nc2ccccc2[nH]1)C1CCC1	-104*
Nc1nc(CSc2ncccn2)nc(Nc2ccccc2)n1	-148*
O=c1oc2ccccc2cc1-c1nc(-c2cccs2)cs1	-133*
O=C(/C=C(/c1ccc(Cl)cc1)n1cncn1)c1ccccc1	-62*
COCCSc1nnc(NC(=O)C(C)(C)C)s1	-90*
COc1ccc(C(=O)Nc2ccnc(-c3cccnc3)n2)cc1	-166*
CC1CCc2c(sc3nc(CSc4n[nH]c(N)n4)[nH]c(=O)c23)C1 (stereo not drawn)	-92*
Cc1cc2nc(/C(C#N)=C/c3ccncc3)[nH]c2cc1C	-62*
Cc1nc(NC(=O)c2ccc(F)cc2)nc2cc3c(cc12)OCO3	-120*
Cc1cc(C(=O)CN2C(=O)C(=O)N(Cc3ccccc3)C2=O)c(C)n1-c1ccc2c(c1)OCCO2	-74*
COC(=O)c1ccc2nc(NC(=O)C3CC3)sc2c1	-146*
Cc1ccc2[nH]c3c(c2c1)CCc1cn[nH]c1-3	-62*
CN=c1scc(-c2cccs2)n1/N=C/c1ccccc1O	103
CC(=O)Oc1ccc(C(=O)[C@H]2[C@H]3C(=O)N(c4ccc(C)cc4)C(=O)[C@H]3[C@@H]3C=CC=NN32)cc1	-62*
COc1ccccc1/C=N/N(C(C)=O)c1nc(-c2ccc(F)cc2)cs1	-121*
Cc1ccc(-c2noc(-c3cc4ccccc4oc3=O)n2)cc1	-80*
COc1cccc(Nc2ncnc3ccccc23)c1	-123*
NC(=O)C1CC(=O)N(c2ccc(OCc3ccc([N+](=O)[O-])cc3)cc2)C1 (stereo not drawn)	-128*
N/C(=N\OC(=O)c1ccc2c(c1)OCO2)c1cccc([N+](=O)[O-])c1	-133*
COc1ccc(N2CCN(C(=O)c3ccc(NS(=O)(=O)c4cccs4)cc3)CC2)cc1	-75*
O=C(Nc1cccc(Cl)c1)N1CCN(Cc2ccccc2)CC1	-159*
CC1CCN(S(=O)(=O)c2ccc(C(=O)Nc3nnc(-c4ccco4)o3)cc2)CC1	61
SMILES	aSyn 5UTR act
C/C(=C\C(=O)c1ccc(Cl)cc1)Nc1ccc(Br)cc1	-131*
CCN(C(=O)c1ccccc1F)c1nc(-c2ccc(OC)cc2)cs1	-199*
Cn1c(CNc2nc3ccccc3n2C)nc2ccccc21	-81*
CC(=O)N1N=C(c2ccccc2)CC1c1cn(C)c2ccccc12 (stereo not drawn)	-117*
Cc1[nH]c2ccccc2c1C(=O)NS(=O)(=O)Nc1ccc(Cl)cc1	-82*
CSc1ccc(-c2sc(Nc3ccccc3)n[n+]2-c2ccc(F)cc2)cc1	-143*
CCOC(=O)c1ccc(-c2ccc(/C=N/NC(=O)CN(c3ccccc3Br)S(C)(=O)=O)o2)cc1	-140*
CCCc1cc(=O)oc2cc(OCC(=O)Nc3ccccn3)ccc12	-92*
COc1ccc(Nc2nccc3c2ncn3C)cc1	21
CCCC(NC(=O)CCl)c1ccccc1 (stereo not drawn)	-72*
Cc1cc(C)c2c3c(sc2n1)C1(CCSCC1)C(C#N)=C(N)O3	-90*
Cc1cccc(NC(=O)COc2ccc(Br)cc2)n1	-71*
O=C(C#Cc1ccccc1)c1ccco1	-141*
Cc1sc2nc3ccc(NCc4ccco4)nn3c(=O)c2c1C	-119*
O=[N+]([O-])c1cc(N=Nc2ccc3ccccc3c2)ccc1O	-104*
Cc1nc2cc(NC(=O)c3ccc([N+](=O)[O-])s3)ccc2s1	77
CC(C)/C(=N\NC(=O)Nc1ccccc1)c1ccccc1	-70*
O=C(Cc1nc2ccccc2[nH]c1=O)c1ccccc1	-172*
O=C(O)/C=C/C(=O)Nc1ccc2nccnc2c1	-75*
CC(C)CC(=O)N/C(N)=N/c1nc2ccccc2o1	-160*
Cc1cc(NC(=O)c2cc(C(C)C)on2)no1	-140*
O=C(/C=C/c1ccc2c(c1)OCO2)c1ccc[nH]1	-279*
COc1ccc2cc(C3CC(c4cccs4)=NN3S(C)(=O)=O)c(Cl)nc2c1 (stereo not drawn)	-62*
O=C(Nc1ccc(N2CCCCC2)cc1)c1ccc2ccccc2n1	-173*
O=C1NC(c2cccs2)Nc2sc3c(c21)CCCC3 (stereo not drawn)	-131*
SMILES	aSyn 5UTR act
CCOc1ccc(NC(=O)Nc2ccon2)cc1	-116*
Nc1cccn2c(-c3ccc(Cl)cc3)cnc12	-260*
COc1ccc(OCc2cc(C(=O)NCc3nc(C)cs3)no2)c(Cl)c1	-94*
Cc1ccc(NC(=O)Nc2ccon2)cc1	-102*
Cc1ccc(C(=O)Nc2ccc(-c3csc(C)n3)cc2)cc1	-138*
O=C(Cn1cc(SCc2cccc(Cl)c2)c2ccccc21)N1CCOCC1	-153*
Cc1ccc(OCc2ccc(C(=O)N3CCCC3)o2)cc1C	-82*
Cc1cccn2c1nc(=S)n2C(=O)c1ccco1	-265*
COc1ccc(N(Cc2cc3cc(OC)ccc3[nH]c2=O)S(=O)(=O)c2ccc(NC(C)=O)cc2)cc1	93
COc1ccccc1-c1cc(C(=O)Nc2ccccc2SC)no1	-96*
COC(=O)c1ccc(N=Cc2c(C(F)(F)F)[nH]n(C)c2=O)cc1	-65*

Source: PubChem BioAssay (Broad Institute)
